# Experimental data taken from PubChem BioAssay (NCATS).
# Where “and” joins values, the source holds several entries; their conditions need not be identical. Identical values can stand only once. Results filed as inconclusive are left out. A call without a number means that no potency is given here. Calls of active or inactive are those of the source. Unless noted, calls follow the shape of the dose curve; as a rule, active = well fitted curve in the direction sought with a large enough effect; inconclusive = small, poorly fitted or top-dose-only effect, or another doubt; inactive = no such curve, though single readings can be large; an effect the other way counts as inactive or inconclusive.
# Experiments:
# [1] = Cell Viability - BJ (AID 421; calls by dose curve;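 also: potency is read from the fitted curve at half-maximal effect; cells exposed to compound for 40 hours at 37 °C before readout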); settings: BJ fibroblast viability, qHTS
# Summary of the method: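 Quantitative HTS: ATP depletion in BJ cells after 40 hr compound exposure in complete culture medium, detected with CellTiter-Glo; AC50 from standard Hill fits.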
# [2] = Cell Viability - HepG2 (AID 433; calls by dose curve;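 also: potency is read from the fitted curve at half-maximal effect; potency for ATP loss meaning cytotoxicity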); settings: qHTS
# Summary of the method: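 HepG2 cells, 1500 per well, treated 40 hr at 37 °C in complete medium; viability from intracellular ATP by CellTiter-Glo luminescence. Normalized to DMSO and 100 uM tamoxifen; AC50 from Hill fit of qHTS concentration-response.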
# [3] = Cell Viability - MRC5 (AID 434; calls by dose curve;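 also: potency is read from the fitted curve at half-maximal effect; potency reflects cytotoxicity seen as loss of intracellular ATP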); settings: MRC5 lung fibroblast viability, qHTS
# Summary of the method: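 ATP luminescence read-out (CellTiter-Glo, 20 min RT) after 40 hr, 37 °C compound exposure of 1500 MRC5 cells/well. Data normalized to DMSO (basal) and 100 uM tamoxifen (100% inhibition); AC50 from standard Hill equation.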
# [4] = molecular target: Mitogen-activated protein kinase 10 (Mus musculus) (UniProt Q61831); experiment: JNK3 AlphaScreen Assay (AID 530; active = well fitted curve in either direction with a large enough effect, not every such curve was filed as active;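 also: kinase came from lysate of stimulated human HepG2 cells; signal reports phosphorylation of biotinylated GST-cJun 1-79 at Ser73 with 10 µM ATP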); settings: JNK3 lysate, c-Jun phosphorylation; series mostly up to 57.1 µM
# Summary of the method: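 Activity was read by AlphaScreen after JNK3-containing HepG2 lysate (cytokine pre-activated) phosphorylated biotinylated GST-cJun with 10 uM ATP at room temperature. Phospho-Ser73 cJun antibody with Protein-A acceptor beads provided detection.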
# [5] = Cell Viability - Renal Proximal Tubule (AID 545); settings: renal proximal tubule cells viability; at 91.7 µM (top of the series), primary cells of rat origin unless noted; also: nearly all actives have a fitted effect of over 40% in size
# Summary of the method: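 Rat renal proximal tubule primary cells, 1000/well, exposed to compounds for 40 hr at 37 °C in complete medium; cellular ATP read by CellTiter-Glo luminescence. AC50 from concentration-response fitted with standard Hill equation.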
# [6] = Cell Viability - Mesenchymal (AID 546); settings: mesenchymal cells viability, qHTS; series mostly up to 91.7 µM;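 also: cells exposed to compound for 40 hours before reading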
# Summary of the method: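 Human renal mesenchymal cells (glomerulus-derived), 1000 cells/well, 5 hr 37 °C pre-incubation; compound 40 hr, 37 °C; CellTiter-Glo, 20 min RT; luminescence; AC50 via Hill equation.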
# [7] = Cellular Toxicity (caspase-3) Jurkat (AID 655); settings: Jurkat caspase-3 activation, luminescence, DMSO = 0%, tamoxifen = 100%; at 92.2 µM (top of the series);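 also: cells exposed to compound for 16 h at 37 °C before reading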
# Summary of the method: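 Jurkat cells (5000/well) in complete medium exposed 16 h at 37 C; caspase-3/7 activity read by Caspase-Glo luminescence after 20 min at room temperature. Normalized to DMSO and 100 uM tamoxifen; AC50 from Hill fits.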
# [8] = Cellular Toxicity (caspase-3) HUV-EC-C (AID 656); settings: HUV-EC-C cells, caspase-3 activation (apoptosis), vehicle = 0, 100 µM tamoxifen = 100%; series mostly up to 92.2 µM
# Summary of the method: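 HUV-EC-C cells (1000/well) in complete medium, compound-treated 16 h at 37 °C; caspase-3/7 activity read by Caspase-Glo 3/7 luminescence. Normalized to DMSO (basal) and 100 uM tamoxifen (100%); AC50 from Hill-equation concentration-response fits.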
# [9] = Cellular Toxicity (caspase-3) SHSY5Y (AID 657); settings: SH-SY5Y caspase-3 activation, DMSO zero, 10 µM staurosporine = 100%; series mostly up to 91.7 µM
# Summary of the method: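 SH-SY5Y human neuroblastoma cells, 1500/well, exposed to compound for 16 hours at 37 °C in complete medium. Caspase-3/7 activity read by Caspase-Glo luminescence after 1 hr at room temperature, normalized to DMSO and 10 uM staurosporine; AC50 from Hill fit.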
# [10] = Cellular Toxicity (caspase-3) BJ (AID 658); settings: BJ fibroblasts, luminescence, normalized: DMSO 0%, staurosporine 100%; series mostly up to 91.7 µM
# Summary of the method: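 qHTS, BJ fibroblasts, 1000 cells/well; 5 hr preincubation, 16 hr compound, 37 °C; Caspase-Glo 3/7 reagent, 1 hr RT; luminescence. DMSO = 0%, 10 uM staurosporine = 100%. Hill-equation AC50.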
# [11] = Cellular Toxicity (caspase-3) MRC-5 (AID 659); settings: MRC-5 cells, luminescence, normalized: DMSO 0%, 10 µM staurosporine 100%; series mostly up to 91.7 µM
# Summary of the method: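 MRC-5 fibroblasts, 1500/well; 16 h cpd, 37 °C; Caspase-Glo 3/7, 1 h RT; lumi read. Norm: DMSO = 0%, 10 uM staurosporine = 100%. Hill-fit AC50 from qHTS conc-response.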
# [12] = Cellular Toxicity (caspase-3) Mesangial (AID 660); settings: mesangial cells, normalized: DMSO 0%, 100 µM tamoxifen 100%; series mostly up to 91.7 µM;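 also: cells exposed to compound for 16 h before the caspase read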
# Summary of the method: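 Caspase 3/7 activation measured by Caspase-Glo 3/7 luminescence (20 min, room temperature) following 16 h exposure of mesangial cells (1000/well); AC50 from Hill-equation fit, normalized to DMSO and 100 uM tamoxifen.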
# [13] = Cellular Toxicity (caspase-3) SK-N-SH (AID 661); settings: SK-N-SH caspase-3 activation, qHTS, DMSO as zero, staurosporine as full; series mostly up to 91.7 µM
# Summary of the method: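 Caspase 3/7 activation was read by luminogenic substrate cleavage after 16 hour treatment of SK-N-SH cells. Signal was scaled between DMSO and 10 uM staurosporine, and concentration-response data were fitted with the Hill equation for AC50.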
# [14] = Cellular Toxicity (caspase-3) H-4-II-E (AID 663); settings: H-4-II-E rat hepatoma, scaled: DMSO 0%, 100 µM tamoxifen 100%; series mostly up to 92.2 µM;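 also: cells exposed to compound for 16 hr before readout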
# Summary of the method: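 H-4-II-E rat hepatoma, 1500 cells/well, 5 hr settle at 37 °C; compound 16 hr, 37 °C, complete medium; Caspase-Glo 3/7, 20 min RT; luminescence. DMSO = 0%, 100 uM tamoxifen = 100%; Hill-equation AC50.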
# [15] = Cellular Toxicity (caspase-3) Renal Proximal Tubule (AID 667); settings: renal proximal tubule cells; at 91.7 µM (top of the series), primary cells freshly taken from rat, solvent-only wells 0%, staurosporine 100% unless noted;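 also: cells exposed to compound for 16 hours at 37 °C before detection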
# Summary of the method: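 Freshly isolated primary rat kidney proximal tubule cells, 1000/well, treated 16 hr at 37 °C, then Caspase-Glo 3/7 luminescence after 1 hr. Normalized to DMSO and 10 uM staurosporine; AC50 from Hill fit.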
# [16] = qHTS Assay for Identification of Small Molecule Inducers of Hypoxia Response (AID 2120; active = well fitted curve in the direction sought with a large enough effect in the signal ratio, with a control signal flat, not every such curve was filed as active; the % refers to the signal ratio); settings: hypoxia response reporter cells, beta-lactamase ratio readout; series mostly up to 104 µM
# Summary of the method: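 Reporter induction read as the CCF4 blue/green (460nm/530nm) emission ratio after 2.5 h dye loading at room temperature. ME-180 HRE-beta-lactamase cells received titrated compounds for 17 h at 37 degrees Celsius; AC50 values derived.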
# [17] = qHTS assay for small molecule agonists of retinoid X receptor alpha signaling (AID 588544); settings: HEK293T RXRa-UAS-bla, beta-lactamase reporter, 18 h; 530 nm emission
# [18] = qHTS assay for small molecule agonists of the antioxidant response element (ARE) signaling pathway measured by Nrf2-dependant transcriptional activity - cell viability counter screen (AID 720653; active = well fitted curve in the direction sought with a large enough effect in the repeat runs; an effect the other way counts as inactive or inconclusive); settings: ARE-bla HepG2 viability, CellTiter-Glo ATP luminescence, 16 h; stronger effect = lower value
# Summary of the method: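 ARE-bla HepG2 cells treated with compounds for 16 h at 37C; this counter screen measures viability as intracellular ATP by CellTiter-Glo luminescence after 30 min at room temperature.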
# [19] = qHTS assay for cell viability of HEK293 cells (AID 743288); settings: ATP luminescence (CellTiter-Glo), 18 h; max response: stronger effect = lower value; also: nearly all actives have a fitted effect of over 50% in size
# Summary of the method: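 Steps: plate 2,000 parental HEK293 cells per well; incubate ≥5 h, 37 C; add compounds in DMSO; incubate 18 h, 37 C; add CellTiter-Glo; wait 30 min at room temperature; read luminescence.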
# [20] = qHTS assay for cell viability of the p53RE-bla HCT-116 cell line (AID 743292); settings: p53RE-bla HCT-116 viability, ATP luminescence, 16 h; series mostly up to 95 µM; also: nearly all actives have a fitted effect of over 55% in size
# Summary of the method: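 CellSensor p53RE-bla HCT-116 cells (4,000/well) pre-incubated 5 h at 37 C, then exposed to compounds in DMSO for 16 h at 37 C. Viability read as ATP content by CellTiter-Glo luminescence after 30 min at room temperature.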
SMILES,Potency [1],Potency [2],Potency [3],outcome [4],"activity change, negative = cytotoxicity [5]",outcome [6],caspase-3 activation [7],outcome [8],outcome [9],outcome [10],outcome [11],outcome [12],outcome [13],outcome [14],caspase-3 activation [15],outcome [16],max response [17],max response [18],max response [19],Potency [20]
[O-][Br+2]([O-])O,> 92 µM (inactive),> 92 µM (inactive),> 92 µM (inactive),inactive,-9.6% (inactive) and -6.64% (inactive),inactive,-7.93% (inactive) and -8.01% (inactive),inactive,inactive,inactive,inactive,inactive,inactive,inactive,-18.8% (inactive) and -17.4% (inactive),inactive,8.99% and 2.4%,3.23% (inactive) and -1.6% (inactive),-15.7% (inactive) and 1.39% (inactive),inactive
ClC(Cl)(Cl)c1ccccc1,> 92 µM (inactive),> 92 µM (inactive),> 92 µM (inactive),inactive,-4.93% (inactive) and -2.74% (inactive),inactive,18.2% (inactive) and -0.502% (inactive),inactive,inactive,inactive,inactive,inactive,inactive,inactive,-4.62% (inactive) and -2.75% (inactive),inactive,2.72% and -9.44%,-1.54% (inactive) and 10.3% (inactive),-4.96% (inactive) and -3.96% (inactive),inactive
C=CC1CC=CCC1 (centres undefined),> 92 µM (inactive),> 92 µM (inactive),> 92 µM (inactive),inactive,3.71% (inactive),inactive,0.736% (inactive),inactive,inactive,inactive,inactive,inactive,inactive,inactive,5.69% (inactive),inactive,0.848% and 1.74%,1.14% (inactive) and 1.26% (inactive),-5.12% (inactive) and -6.19% (inactive),inactive
Clc1cccc(C(Cl)(Cl)Cl)n1,> 92 µM (inactive),> 92 µM (inactive),> 92 µM (inactive),inactive,-6.77% (inactive),inactive,-0.503% (inactive),inactive,inactive,inactive,inactive,inactive,inactive,inactive,4.49% (inactive),inactive,-9.56% and 6.27%,1.86% (inactive) and -5.38% (inactive),8.34% (inactive) and -7.37% (inactive),inactive
C[C@]12CC[C@H]3[C@@H](CCC4=CC(=O)CC[C@@]43C)[C@@H]1CC[C@@H]2O,> 92 µM (inactive),> 92 µM (inactive),> 92 µM (inactive),–,-15.1% [at 91.7 µM] (inactive),inactive,4.38% (inactive),inactive,inactive,inactive,inactive,inactive,inactive,inactive,-4.12% [at 91.7 µM] (inactive),inactive,3.81%,-2.92% (inactive),-9.57% (inactive),inactive
